A selection: hits, their analogues and other compounds. The true share with any hit is near 7.1%.
MARV entry inh: Marburg virus entry inhibition | Marburg virus pseudotype entry/binding inhibition, cell-based | Potency, µM (highest dose often 49.2 µM), without a hit: at the highest dose activity change, negative = inhibition, actives largely listed as inhibitors | hit rate 6.5% among 18,000 | AID 720532
Lassa entry: Lassa virus entry inhibition. Potency, µM (series often up to 49.2 µM), inactives show at the highest dose activity change, negative = inhibition, hits mostly inhibitors. hit rate 4.1% among 18,000. Lassa virus pseudotyped entry inhibition, cell-based qHTS
Starred values were filed as active, the others as inactive; ! = repeats disagree; [ ] = remark or other dose. Calls come from the whole dose curve; tested in HEK293 cells. % is set by controls: 0 for no effect and ±100 for the full control effect; potency is the fitted concentration of half-maximal effect.

`CN(C)C1CCc2[nH]c3ccc(NC(=O)c4ccc(F)cc4)cc3c2C1` (configuration not stated) gave MARV entry inh 11µM* and Lassa entry -20%.
O=C(OCC(O)CO)c1ccccc1Nc1ccnc2cc(Cl)ccc12 (configuration not stated) was read as MARV entry inh -11% and Lassa entry -13%.
COc1cc2ncnc(Nc3cccc(Cl)c3)c2cc1OC was read as MARV entry inh 14µM*! and Lassa entry 16µM*!.
`C=C(C)[C@]12C[C@@H](C)[C@@]34OC(Cc5ccccc5)(O[C@@H]1[C@@H]3C=C(COC(=O)Cc1cc(OC)c(O)cc1I)C[C@]1(O)C(=O)C(C)=C[C@@H]41)O2` gave MARV entry inh 14µM* and Lassa entry 20µM*.
Screening COC1=C[C@H](C(=O)N2CCCC2)[C@H](C)[C@@H](c2ccccc2)CC1=O returned MARV entry inh 2%[8.59 µM] and Lassa entry -11%[8.59 µM].
Nc1nccc(-c2c(-c3ccc(F)cc3)nn3cc(C(F)(F)F)ccc23)n1 was read as MARV entry inh 30% and Lassa entry 28%.
Screening COc1cccc(Nc2nccc(-c3cnn4ncccc34)n2)c1 returned MARV entry inh 0.32µM* and Lassa entry inconclusive.
COC(=O)C1=C(C)N(Cc2ccccc2)C(=NCC(C)C)NC1c1cccc(C(F)(F)F)c1 (configuration not stated) was read as MARV entry inh 9%[8.59 µM].
For O=S1(=O)c2cccc(Cl)c2OC[C@H](c2ccccc2)N1Cc1ccc(F)cc1 the results were MARV entry inh inconclusive and Lassa entry -15%.
CC(=O)OC1(c2ccccc2)CCN(CCc2ccccc2)CC1 was read as MARV entry inh inconclusive and Lassa entry -24%[107 µM].
O=c1[nH]cnc2c1ncn2C1OC(CO)C(O)C1O (configuration not stated) was read as MARV entry inh 9% and Lassa entry 2%.
For OC1(c2ccc(Cl)c(C(F)(F)F)c2)CCN(CCCC(c2ccc(F)cc2)c2ccc(F)cc2)CC1 the results were MARV entry inh 2.8µM* and Lassa entry 11µM*.
`COc1ccc(NC(=O)c2ccc(-c3ccc(-c4noc(C)n4)cc3C)cc2)cc1OCCN(C)C` gave MARV entry inh 3.5µM* and Lassa entry 22µM*.
CC1=C(C(=O)OC(C)C)C(c2cccc([N+](=O)[O-])c2)C(C(=O)OC2CN(C(c3ccccc3)c3ccccc3)C2)=C(N)N1 (configuration not stated) was read as MARV entry inh -24% and Lassa entry -20%.
For c1ccc([C@H]2CNCc3ccccc32)cc1 the results were MARV entry inh -11% and Lassa entry 1%.
For CN1CCCC(CC2c3ccccc3Sc3ccccc32)C1 (configuration not stated) the results were MARV entry inh 7.9µM* and Lassa entry inconclusive.
`Oc1ccc([C@@H]2CNCCc3c2cc(O)c(O)c3Cl)cc1` gave MARV entry inh 11% and Lassa entry -14%.
`C[C@@H]1OC(OC2CC[C@@]3(C)C(CC[C@@]4(C)C3CC=C3C5CC(C)(C)CC[C@]5(C(=O)OC5OCC(O)[C@@H](O)[C@@H]5OC5O[C@@H](C)[C@H](O[C@H]6OC(CO)C(O)C(O)C6O)C(O)C5O)C(O)C[C@@]34C)C2(C)C)C(O)C(O)[C@H]1OC1OCC(O)C(O)[C@H]1O` (some centres not stated) gave MARV entry inh inconclusive and Lassa entry 11µM*.
For COc1ccc(-c2cc(-c3cn[nH]c3-c3ccccn3)ccn2)cc1 the results were MARV entry inh 39% and Lassa entry 93%.
Screening CO[C@@H]1[C@@H](OC)[C@H](C)[C@@](O)(CC(=O)O)O[C@H]1[C@H](C)[C@H]1O[C@@]2(CC[C@@](C)([C@H]3CC[C@@](C)([C@@H]4O[C@@H]([C@H]5O[C@](C)(O)[C@H](C)C[C@@H]5C)C[C@@H]4OC4C[C@H](OC)[C@@H](OC)[C@H](C)O4)O3)O2)C[C@H](O)[C@H]1C (some centres not stated) returned MARV entry inh inconclusive and Lassa entry 1µM*.
`COCC(=O)Nc1cc(C(=O)N2CCN(C)C(c3ccccc3)C2)c2c(c1)nc(-c1ccncc1)n2C` (configuration not stated) gave MARV entry inh 16% and Lassa entry -4%.
Screening COc1cccc(-n2ncc3c(NN=Cc4ccc(C(=O)NCCN(C)C)cc4)ncnc32)c1 returned MARV entry inh 10µM* and Lassa entry 11%.
For COC(=O)[C@@H]1CC[C@H](C)[C@@H](c2ccc(C)cc2)N1C(=O)c1ccc(C=NOC[C@H]2O[C@H](c3ccccc3)C=C[C@H]2Oc2ccc(OC)cc2)cc1 the results were MARV entry inh -7%[8.59 µM] and Lassa entry -22%[8.59 µM].
For CCCCCCN1C[C@H](O)[C@@H](n2cc(C3CC3)nn2)C[C@H]1c1ccc(Cl)cc1 the results were MARV entry inh inconclusive and Lassa entry -32%.
For C=C[C@H](CCCCCC)[C@@H]1C[C@H](CCCCCCCCCCC)O[P@](=O)(OC)O1 the results were MARV entry inh -33%.
`O=C(c1n[nH]c2c1CCCC2)N1CCOc2ccc(C(O)C3CCCCC3)cc2C1` (configuration not stated) gave MARV entry inh 11µM* and Lassa entry 8.9µM*.
Cc1c(C)n(CCN(C)C)c2ccc(C(=O)OCCN(C)C)cc12 was read as MARV entry inh 4µM* and Lassa entry 32µM*.
`NS(=O)(=O)c1ccc(Nc2cc(-c3ccc(O)c(F)c3)[nH]n2)cc1` gave MARV entry inh -27% and Lassa entry 39%.
Screening CC1OC(O[C@@H]2C(O)CC(O[C@@H]3C(O)C[C@@H](OC4CC[C@]5(C)[C@H](CC[C@H]6[C@@H]5CC[C@]5(C)C(C7=CC(=O)OC7)C(O)C[C@@]65O)C4)OC3C)OC2C)CC(O)C1O (some centres not stated) returned MARV entry inh 0.63µM* and Lassa entry 5µM*.
For Nc1ccccc1 the results were MARV entry inh -3% and Lassa entry -10%.
Screening O=C(C=Cc1ccccc1)Nc1cccc(C(=O)N2CCCC2)c1 returned MARV entry inh 42% and Lassa entry 38%.
For CC(=Nc1ccc(S(N)(=O)=O)cc1)c1c(O)[nH]c2ccccc12 the results were MARV entry inh 91% and Lassa entry 95%.
Screening COC(=O)C1=C(C(=O)OC)[C@@H]2N(Cc3ccccc3)c3ccccc3[C@@]23CCC(=O)N(CCc2ccccn2)C3=N1 returned MARV entry inh inconclusive and Lassa entry -23%[8.59 µM].
C=CCOC(=O)N[C@H](c1ccc2ccccc2c1)[C@H](C)C=CCC(=O)OC was read as MARV entry inh -4%[8.59 µM].
COC(=O)C1=C(C)N(Cc2ccccc2)C(=O)NC1c1cccc(C(F)(F)F)c1 (configuration not stated) was read as MARV entry inh 17%[8.59 µM] and Lassa entry 5%[8.59 µM].
CC(CC(C#N)(c1ccccc1)c1ccccc1)N(C)C (configuration not stated) was read as MARV entry inh 32µM* and Lassa entry inconclusive.
Screening COC(=O)C1=C(C)N(CCC(C)O[Si](C)(C)C(C)(C)C)C(=O)N(C(C)=O)C1c1ccccc1 (configuration not stated) returned MARV entry inh 7%[8.59 µM] and Lassa entry 3%[8.59 µM].
Screening COC(=O)N1CCN(C(=O)Cc2ccc(Cl)c(Cl)c2)C(CN2CCCC2)C1 (configuration not stated) returned MARV entry inh inconclusive and Lassa entry 0%.
Screening C=C1C(=O)O[C@@H]2C3OC3(C)CC/C=C(\C)CC[C@@H]12 (some centres not stated) returned MARV entry inh -16% and Lassa entry -22%.
`C=C[C@H]1C[C@H]2C=C(C)COP(=O)(O2)O1` gave MARV entry inh -5% and Lassa entry 39%.
CCC(=O)O[C@H]1[C@@H](N2CCCCC2)C[C@H]2[C@@H]3CC[C@H]4C[C@H](OC(C)=O)[C@@H](N5CCCCC5)C[C@]4(C)[C@H]3CC[C@@]21C was read as MARV entry inh 3.5µM* and Lassa entry inconclusive.
For O=C(/C=C\c1ccc(O)c(O)c1)O[C@@H](Cc1ccc(O)c(O)c1)C(=O)O the results were MARV entry inh inconclusive and Lassa entry -16%.
For CN1CCCC[C@@H]1CCN1c2ccccc2Sc2ccc(S(C)=O)cc21 (some centres not stated) the results were MARV entry inh inconclusive and Lassa entry 0%[17.8 µM].
Screening CCOC(=O)CN1C(=O)NC(c2ccc(Br)cc2)C(C(C)=O)=C1C (configuration not stated) returned MARV entry inh 47%[8.59 µM] and Lassa entry 39%[8.59 µM].
Cc1c(C(=O)NCCc2cccnc2)cnn1-c1nccc(-c2ccccc2F)n1 was read as MARV entry inh 37% and Lassa entry -5%.
Screening CC1=CC[C@@H](C)O[C@@]2(C1)C(=O)Nc1cccc(Br)c12 returned MARV entry inh -15%[8.59 µM] and Lassa entry 60%[8.59 µM].

Source: PubChem
